# From PubChem
# HT1080NT lethal: qHTS for induction of synthetic lethality in tumor cells producing 2HG: qHTS for the HT-1080-NT fibrosarcoma cell line; HT-1080-NT fibrosarcoma viability, CellTiter-Glo ATP luminescence, 48 h; Potency, µM (series often up to 46.1 µM), without a hit: top-dose activity, negative = less viability, usual class: cytotoxic; 360,000 compounds, 1.6% hits; AID 686970, 2013;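 also: NT is the 2HG producing partner of a matched IDH1 knockdown line; potency is read from the fitted curve at half-maximal effect; 0% = DMSO-treated cells and -100% = media-only wells without cells; nearly all actives have a fitted effect of over 55% in size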
#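 Viability by CellTiter-Glo luminescence after 48 h compound exposure at 37C of HT-1080-NT cells (750/well, RPMI, 5% FBS). % activity scaled between DMSO wells and medium-only wells, then curve-fitted and categorized by curve class.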
# IL1B secr inh: qHTS for Inhibitors of Inflammasome Signaling: IL-1-beta AlphaLISA Primary Screen. 360,000 compounds, 4.7% hits. activity change, % at 57.5 µM. THP-1 LPS/ATP IL-1B secretion, AlphaLISA, 16 h; hits give low values; in the data active = activity change below about -50%; inconclusive = mostly about -30% to -49%
#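 THP-1 cells pretreated 1 hr with compounds (up to 57.5 uM final), then stimulated with LPS (250 ng/mL final) plus ATP (1.25 mM final); secreted IL-1B measured by AlphaLISA after 16 hr, decreased signal indicating inhibition.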
# TDP1 cell noCPT: qHTS for Inhibitors of human tyrosyl-DNA phosphodiesterase 1 (TDP1): qHTS in cells in absence of CPT. DT40 Tdp1-/- hTDP1 cells, no CPT, ATP luminescence, 48 h. Potency, µM (highest dose often 46.2 µM), for inactives: at the highest dose activity change, negative = growth inhibition, actives largely listed as inhibitors. 420,000 compounds, 15% hits. AID 686978, 2013; also: potency is read from the fitted curve at half-maximal effect; nearly all actives have a fitted effect of over 55% in size
#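 Cells were dispensed at 400 per well, compounds added by pin tool, plates incubated ≥48 hr at 37 °C, then CellTiter-Glo added for 30 min at room temperature before luminescence reading. Line: DT40 Tdp1-/- complemented with hTDP1; camptothecin omitted.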
# HT1080 IDH1KD tx: qHTS for induction of synthetic lethality in tumor cells producing 2HG: qHTS for the HT-1080-IDH1KD cell line; HT-1080 IDH1 knockdown viability, ATP luminescence, 48 h; Potency, µM (top dose mostly 46.1 µM), for inactives: at the top dose activity, negative = toxicity, usual class: cytotoxic; 360,000 compounds, 2% hits;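 also: potency is read from the fitted curve at half-maximal effect; 0% = DMSO wells and -100% = cell-free medium wells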
#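 In this qHTS, HT-1080 cells depleted of IDH1 are exposed for 48 h at 37 °C to compound titrations. Toxicity is scored from CellTiter-Glo luminescence, with DMSO as full viability and medium alone as none.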
# DT40 TDP1 CPT: qHTS for Inhibitors of human tyrosyl-DNA phosphodiesterase 1 (TDP1): qHTS in cells in presence of CPT; chicken DT40 Tdp1-/-;hTDP1 cells + 20 nM CPT, ATP luminescence, 48 h; Potency, µM (doses to about 46.2 µM), without a hit: at the top dose activity change, negative = growth inhibition, usual class: inhibitors; AID 686979, 2013; 420,000 compounds, 12% hits; also: potency is read from the fitted curve at half-maximal effect; nearly all actives have a fitted effect of over 55% in size
#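 Chicken DT40 Tdp1-/- cells complemented with human TDP1, 400 cells/well, exposed to compounds plus 20 nM camptothecin for at least 48 h at 37 C; viability read as ATP content by CellTiter-Glo luminescence.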
# Starred values were filed as active, the others as inactive; u = inconclusive; x = no result shown; [ ] = dose if it differs, or a comment. An excerpt weighted towards active compounds, which were near 19% of everything screened. Unless noted, calls follow the shape of the dose curve; as a rule, active = well fitted curve in the direction sought with a large enough effect; inconclusive = small, poorly fitted or top-dose-only effect, or another doubt; inactive = no such curve, though single readings can be large; an effect the other way counts as inactive or inconclusive. Unless noted, % is scaled to controls: 0 for no effect and ±100 for the full control effect.
SMILES,HT1080NT lethal,IL1B secr inh,TDP1 cell noCPT,HT1080 IDH1KD tx,DT40 TDP1 CPT
COc1ccccc1-c1cn[nH]c1-c1ccc(OCc2ccccc2)cc1O,-18%,-99*,u,u,0%
Cc1ccc(C)c(C(=O)CSc2nnnn2-c2cccnc2)c1,11%,-7,16µM*,2%,-10%
CC(C)c1ccc(C(=O)CN2C(=O)NC3(CCc4ccccc43)C2=O)cc1 (stereo not drawn),-13%,u,21µM*,u,u
COc1ccc(Nc2nc(N3CCOCC3)nc(N3CCOCC3)n2)cc1Cl,20%,-58*,21µM*,-10%,u
Cc1ccc(N=C2CCCN2Cc2ccccc2)c(C#N)c1,2%,-4,21µM*,6%,u
CC(=O)N1CCCc2cc(S(=O)(=O)N3CCCC(C(=O)NCc4ccc(C)cc4)C3)ccc21 (stereo not drawn),-1%,82,23µM*,-12%,18µM*
CC[C@]1(O)C[C@@H]2CN(CCc3c([nH]c4ccccc34)[C@@](C(=O)OC)(c3cc4c(cc3OC)N(C)C3[C@]45CCN4CC=C[C@](CC)(C45)[C@@H](OC(C)=O)[C@]3(O)C(=O)OC)C2)C1 (stereo partly drawn),x,x,0.016µM*,x,0.025µM*
CC1CCN(S(=O)(=O)c2cccc(C(=O)N3CCN(c4ccc(F)cc4)CC3)c2)CC1,u,-14,u,-23%,15µM*
O=C1CN(C(=O)c2ccc(Cl)c(S(=O)(=O)N3CCc4ccccc43)c2)c2ccccc2N1,7.3µM*,2,21µM*,u,16µM*
CC(=O)c1ccc(NC(=O)CCc2nnc3ccc(N4CCCC4)nn23)cc1,0%,4,-19%,-3%,-23%
COc1cc(/C=C(\CCC(=O)O)c2nc3ccccc3s2)ccc1OCC(=O)Nc1c(Cl)cccc1Cl,4%[9.24 µM],0,u,6%,16µM*
COc1cc(N/N=C/c2ccc(N(C)C)cc2)ncn1,-12%,8,u,-4%,-30%
CCCNC(=O)NC(=O)CSc1ccc(C)cc1C,0%,15,-11%,1%,4%
COc1ccc(S(=O)(=O)N(C)C)cc1NC(=O)C1CCN(c2ncnc3sc(C)c(C)c23)CC1,-15%,-15,9.2µM*,-29%,21µM*
CCCOc1ccccc1NC(=O)c1ccc([N+](=O)[O-])cc1,-5%,10,-3%,-4%,6%
C=C(C)Cn1c(N2CCCC2)nc2c1c(=O)n(C)c(=O)n2C,-3%,8,u,2%,u
CCOC(=O)NC(C)N1C(=O)C2C3C=CC(C3)C2C1=O (stereo not drawn),4%,8,-2%,10%,-6%
COc1ccc(C(C)(C)C)cc1NC(=O)c1[nH]c(C)c(C(C)=O)c1C,u,-2,16µM*,-15%,-1%
CN(CC1CCCO1)S(=O)(=O)c1ccc(C(=O)Nc2ccc(S(N)(=O)=O)cc2)cc1 (stereo not drawn),-1%,32,10%,2%,u
COc1ccc(-c2cn[nH]c2-c2ccc(OCc3ccccc3)cc2O)cc1,-7%,-99*,u,u,u
CCOc1ccc(C(=O)C(C)OC(=O)c2cnc(C)cn2)cc1 (stereo not drawn),4%,18,4%,0%,22%
CCOc1ccc(CNS(=O)(=O)c2cc(-c3cc(C)no3)ccc2C)cc1OC,x,x,u,x,-13%
CCc1c(OC(C)=O)c2ccccc2n(C)c1=O,-5%,-2,1%,2%,-21%
CS(=O)(=O)N1c2ccccc2[C@]2(Br)C[C@H]3C(=O)N[C@@H](Cc4ccccc4)C(=O)N3[C@H]12,18%,0,u,17%,u
CCn1c(C)c(Br)c(=O)c(C(=O)OC)c1-c1ccc(Cl)cc1,12%,3,6%,6%,6%
SMILES,HT1080NT lethal,IL1B secr inh,TDP1 cell noCPT,HT1080 IDH1KD tx,DT40 TDP1 CPT
COc1ccc(NC2CCCN(Cc3cccc4cnccc34)C2)cc1 (stereo not drawn),-4%,17,21µM*,1%,u
CC(C)CCNC(=O)Cn1c(SCc2cccc(F)c2)nc2ccncc21,x,x,u,x,2%
S=C1NCCOCCNC(=S)NCCOCCOCCN1,15%,3,-4%,2%,-3%
COc1ccc(CCN2C(=O)N(c3ccc(C)cc3)C(=O)C2CC(=O)Nc2ccc(OC)cc2)cc1 (stereo not drawn),x,x,u,x,21µM*
Cc1nn2c(=O)cc(COC(=O)c3ccc(C(C)(C)C)cc3)nc2s1,x,x,u,x,-28%
CC1CC(C)CN(C(=O)c2ccc(S(=O)(=O)N3CCCCC3)cc2)C1 (stereo not drawn),-2%,-7,-21%,-2%,-5%
CS(=O)(=O)c1ccc(C(=O)OCC(=O)N2CCCC2)cc1[N+](=O)[O-],x,x,4µM*,x,5µM*
COc1ccc(OCCn2cnc3ccccc32)cc1,7%,-1,u,1%,-6%
COc1ccc(N(CC(=O)Nc2ccccc2C(F)(F)F)C2=NC3CS(=O)(=O)CC3S2)cc1 (stereo not drawn),-2%,-60*,u,15%,-20%
COc1ccc(S(=O)(=O)N2CCCCCC2)cc1C(=O)N1CCN(c2ccccc2O)CC1,10%,-7,u,8%,15µM*
COc1ccc(CNC(=O)CCc2c(C)nc3cc(-c4ccccc4OC)nn3c2C)cc1,0%,-3,u,0%,u
Cc1ccc(-n2cc(CNC(C)Cn3cncn3)c(-c3ccc(F)cc3)n2)cc1 (stereo not drawn),-19%,u,u,-9%,u
CCn1c2ccccc2c2c3ncc4cccn4c3ccc21,-4%,-76*,6.5µM*,-28%,4.1µM*
Cc1cccc(NC(=O)CSc2nc3ccc(NC(=O)c4ccccc4)cc3s2)c1,x,x,6.5µM*,x,8.2µM*
C=CCN(CC=C)C(=O)C1CCN(S(=O)(=O)c2ccc(-n3cnnn3)cc2)CC1,-8%,18,-19%,-13%,1%
CCOC(=O)c1ccc(NC(=O)c2cccc(S(=O)(=O)N3c4ccccc4CC3C)c2)s1 (stereo not drawn),u,18,6.5µM*,u,16µM*
Cc1ccc(CC(=O)Nc2c(C(=O)N3CCN(c4ccccc4)CC3)oc3ccccc23)cc1,x,x,u,x,23µM*
Cc1ccc(CNC(=O)c2ccc3c(c2)N(Cc2cccc(C)c2)C(=O)CS3)cc1,x,x,21µM*,x,u
COCC(=O)Nc1cc(C(=O)Nc2cccc(C)c2C)ccc1Cl,0%,-9,-21%,-4%,-24%
